Screening data deposited in PubChem by Sanford-Burnham Center for Chemical Genomics.
PHOSPHO1 inh: PubChem AID 1565. inhibition, % at 13.3 µM. Phosphoethanolamine/phosphocholine phosphatase (Homo sapiens), Q8TCT1. actives 1.1% (n = 290,000). recombinant PHOSPHO1, absorbance phosphatase assay; in the data active = inhibition above about 60%
Target sequence (Q8TCT1 whole entry, looked up): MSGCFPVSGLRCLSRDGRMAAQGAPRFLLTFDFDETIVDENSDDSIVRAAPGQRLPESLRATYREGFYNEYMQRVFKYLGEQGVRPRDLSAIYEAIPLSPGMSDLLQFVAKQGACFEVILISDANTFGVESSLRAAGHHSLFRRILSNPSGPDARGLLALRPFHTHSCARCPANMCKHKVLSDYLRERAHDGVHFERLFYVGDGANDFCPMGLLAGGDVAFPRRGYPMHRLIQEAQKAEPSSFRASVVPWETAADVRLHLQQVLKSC
PABP1 MLLE inh: inhibitors of PABP1 MLLE–PAM2 peptide binding, primary screen, biochemical, fluorescence polarization, FITC-PAM2, GST-MLLE; Polyadenylate-binding protein 1 (Homo sapiens), P11940; inhibition, % at 20 µM; actives 0.36% (n = 360,000); AID 588489, 2011; in the data active = inhibition above about 35%, passing the limit was not always enough
PABP FP inh: PABP poly(A) RNA binding inhibitors, primary screen, biochemical, fluorescence polarization, uHTS | actives 1% (n = 290,000) | inhibition, % at 35 µM;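 also: calls also rest on retests at 20 µM and on dose response follow-up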
eIF4H FP inh: human eIF4H binding inhibitors, primary screen, translation initiation inhibitor project, biochemical, uHTS, fluorescence polarization; inhibition, % at 35 µM; AID 2012, 2009; eIF4H fluorescence polarization binding assay; actives 0.94% (n = 290,000);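 also: calls also rest on retests at 20 µM and on dose response follow-up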
CRFR2-BP antag: antagonists of CRF-BP/CRF-R2 complex, primary screen, cell-based, HEK293, calcium dye fluorescence, uHTS | CRF-induced calcium fluorescence | inhibition, % at 11.8 µM | actives 0.59% (n = 350,000) | AID 588475, 2011;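 active = inhibition of the ligand-induced calcium signal above about 50% at the single tested concentration, limit read from the data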
Of the large screens only hits and unclear results are named; the others gave an inactive call. Compounds with a hit are over-represented: about 2.6% of the library has one in this group of screens. Unless noted, no rule for the calls is given here.

CN(CC(=O)Nc1ccc(F)cc1)C(=O)COC(=O)c1nc(Cl)ccc1Cl	none (no result: PHOSPHO1 inh, PABP FP inh, eIF4H FP inh)
Cc1ccc(NC(=O)CNc2ccccc2N2CCCC2=O)cc1S(=O)(=O)N1CCOCC1	none (no result: PHOSPHO1 inh, PABP FP inh, eIF4H FP inh)
Cc1cc(C)cc(OC(C)C(=O)Nc2ccc3c(c2)n(C)c(=O)n3C)c1 (centres undefined)	none
CS(=O)(=O)C1=NN2C(=N)/C(=C\c3ccc(OC(=O)c4ccco4)cc3)C(=O)N=C2S1	none
COc1ccccc1/C=C/C(=O)N1CCOCC1	CRFR2-BP antag 85.0
C=C(C)[C@@H]1C2=CC(C(=O)OC)=C(C[C@H](C(=C)C)[C@H]3O[C@H]3C3=C[C@H]1OC3=O)O2	none (no result: PHOSPHO1 inh, PABP FP inh, eIF4H FP inh, CRFR2-BP antag)
COC(=O)[C@@]1(C)[C@H]2C(=O)N(Cc3ccccc3)C(=O)[C@H]2[C@H]2CN=C(SCC(=O)c3ccccc3)N21	PABP1 MLLE inh 43 (no result: PHOSPHO1 inh, PABP FP inh, eIF4H FP inh)
O=S1(=O)CC(O)C(NCCO)C1 (centres undefined)	PHOSPHO1 inh 65
CC(C)(C)c1ccc(-c2n[nH]c(=S)n2/N=C/c2ccncc2)cc1	none
CC(=O)C1=C(O)C(=O)N(CCC(=O)O)C1c1ccccc1[N+](=O)[O-] (centres undefined)	none
CCCn1c(=NC(=O)c2ccncc2)c(C#N)cc2c(=O)n3cccc(C)c3nc21	none (no result: PHOSPHO1 inh, PABP FP inh, eIF4H FP inh)
Cc1cc(C=C2C(=O)c3ccccc3C2=O)c(C)n1-c1ccc(Cl)cc1	eIF4H FP inh 63
O=C(CNS(=O)(=O)c1cccc(Br)c1)NCC1CCCCC1	none
Cc1ccccc1OCC(=O)Nc1ccc(NC(=O)c2ccco2)cc1	PHOSPHO1 inh 67.3
COc1cc(-c2nnc(SCc3cc(=O)oc4cc(C)ccc34)o2)cc(OC)c1OC	PHOSPHO1 inh 73.5
COc1ccc([C@@H]2C[C@H]3[C@@H](CN2S(=O)(=O)c2ccccc2)C(=O)C[C@@H](c2ccc(OC)cc2)N3S(=O)(=O)c2ccccc2)cc1	none (no result: PHOSPHO1 inh, PABP FP inh, eIF4H FP inh, CRFR2-BP antag)
C=CCn1c(NC(=O)c2ccc(Br)o2)c(C(=O)OCC)sc1=S	PHOSPHO1 inh 85.4
O=C(CSc1ncnc2sc3c(c12)CCC3)N1CCOCC1	eIF4H FP inh 62
CCCC(=O)C1=C(O)C(C(=O)OC)C(C)(C)CC1=Nc1ccc(N)cc1 (centres undefined)	none
O=C(NC(=S)Nc1cccc(O)c1)c1cncc(Br)c1	PABP1 MLLE inh 42 (no result: PHOSPHO1 inh, PABP FP inh, eIF4H FP inh)
O=C1Nc2ccccc2C1=NN1CCCCCC1	none (no result: PHOSPHO1 inh, PABP FP inh, eIF4H FP inh)
Cc1cccc(-n2c(C)cc(C=C3C(=O)c4ccccc4C3=O)c2C)c1	PHOSPHO1 inh 99
CCOc1ccccc1NC(=O)CSc1nnc(-c2cccnc2)o1	PABP1 MLLE inh 50 (no result: PHOSPHO1 inh, PABP FP inh, eIF4H FP inh)
CCOC(=O)C(CSCC(=O)c1ccc(Cl)cc1Cl)NC(=O)OC(C)(C)C (centres undefined)	PABP1 MLLE inh 48.7
CCOC(=O)C1(C)CCCN(C(=O)c2cc(C#N)cs2)C1 (centres undefined)	none (no result: PHOSPHO1 inh, PABP FP inh, eIF4H FP inh, CRFR2-BP antag)
Cc1ccc(F)c(S(=O)(=O)NC(=O)C2(C)CCN2C(=O)c2ccc(C(F)(F)F)nc2C)c1 (centres undefined)	none (no result: PHOSPHO1 inh, PABP FP inh, eIF4H FP inh, CRFR2-BP antag)
Cc1ccc(C(=O)CSc2nnc(-c3ccc4[nH]c(C)c(C)c4c3)o2)cc1C	PHOSPHO1 inh 74
CCN(CC)c1ccc(/C=N/Nc2nn[nH]n2)cc1	PABP FP inh 9.2, eIF4H FP inh 50.6
COc1ccc([C@H]2CC(=O)C=C(c3cc4ccccc4s3)C2)cc1OC	none (no result: PHOSPHO1 inh, PABP FP inh, eIF4H FP inh)
CC(=O)c1ccc(OCc2cc(C(=O)NC(C)c3cnn(C)c3)no2)cc1 (centres undefined)	PHOSPHO1 inh 62
COC(=O)C1CCN(C(=O)COC(=O)c2cc([N+](=O)[O-])ccc2N2CCOCC2)CC1	CRFR2-BP antag 105 (no result: PHOSPHO1 inh, PABP FP inh, eIF4H FP inh)
CS(=O)(=O)c1ccc(C(=O)Nc2nc(-c3ccco3)c(-c3ccco3)s2)cc1	none (no result: PHOSPHO1 inh, PABP FP inh, eIF4H FP inh)
CCOC(=O)C1(C)CCCN1C(=O)c1cccc2ccccc12 (centres undefined)	none (no result: PHOSPHO1 inh, PABP FP inh, eIF4H FP inh, CRFR2-BP antag)
Cc1ccc2[nH]c(=O)c(C3C(C#N)=C(N)Oc4c3ccc3cccnc43)cc2c1 (centres undefined)	PHOSPHO1 inh 82.7
Cc1ccc(-n2ncc3c(=O)n(-c4cccc(C)c4)c(=O)[nH]c32)cc1	none (no result: PHOSPHO1 inh, PABP FP inh, eIF4H FP inh)
O=C(c1cc2ccccc2oc1=O)N(c1ccccc1)C1C=CS(=O)(=O)C1 (centres undefined)	none
Cc1nc(C)c(C(=O)Nc2nc3c(C)cccc3s2)o1	PABP FP inh 10.9, eIF4H FP inh 70.2
CCN(CC)C(=O)CSc1nnc2nnc3cc(Cl)ccc3n12	PABP1 MLLE inh 67, PABP FP inh inconclusive, eIF4H FP inh inconclusive
NC(=O)c1c(N)sc2c1CCC2	none
CCOC(=O)N1CCN(C(=O)C2CCC(=O)N(CCCc3ccccc3)C2)CC1 (centres undefined)	PHOSPHO1 inh 61
S=c1[nH]ncn1/N=C/c1ccc(Br)cc1	PHOSPHO1 inh 96.3
